Laboratory results from PubChem BioAssay.
“And” between values parts separate entries of the source, which are not always exact repeats. Identical values can stand only once. Some structures have more than one record in an assay (separate samples or runs), and their calls can disagree. The source made the active and inactive calls. Unless noted, no rule for the calls is given here.

Legend:
[1] = compound effects on lung adenocarcinoma cell viability – A549, calcein-AM fluorescence, 48 h, basal, profiling panel (AID 1162); details: higher = more signal; also: test concentration not given here
[2] = compound effects on differentiated 3T3-L1 adipocyte viability – cell-based, 3T3-L1 adipocytes, calcein-AM fluorescence, 48 h, basal, profiling panel (AID 1163); details: 3T3-L1 adipocytes viability, higher = more signal; also: test concentration not given here
[3] = compound effects on hepatocellular carcinoma cell viability – HepG2, calcein-AM fluorescence, 48 h, basal, profiling panel (AID 1164); details: higher = more signal; also: test concentration not given here
[4] = compound effects on multiple myeloma cell viability – MM1S, calcein-AM fluorescence, 48 h, basal, profiling panel (AID 1165); details: higher = more signal;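 also: viability of MM1S multiple myeloma cells under basal unstimulated conditions; test concentration not given here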
[5] = calcein-AM signal in unstimulated myeloma cells – cell-based, calcein-AM fluorescence, 48 h, PK04 Diversity Set, profiling panel (AID 1166); details: RPMI8226 myeloma viability, higher = more signal;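 also: cells grown under basal conditions without added stimulus; test concentration not given here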
[6] = JC-1 mitochondrial signal, unstimulated HepG2 cells – cell-based, JC-1 fluorescence, 24 h, 100 nL compound, profiling panel (AID 1167); details: HepG2 mitochondrial potential, higher = more signal; also: test concentration not given here
[7] = JC-1 mitochondrial signal, unstimulated adipocytes – cell-based, JC-1 fluorescence, 3T3-L1 adipocytes, 24 h, 100 nL compound, profiling panel (AID 1168); details: JC-1 mitochondrial fluorescence, higher = more signal, called active from +8 up or from −8 down; also: test concentration not given here
[8] = JC-1 mitochondrial signal, unstimulated myeloma cells – cell-based, JC-1 fluorescence, RPMI8226, 24 h, 100 nL compound, profiling panel (AID 1169); details: JC-1 mitochondrial potential fluorescence, higher = more signal; also: test concentration not given here
[9] = JC-1 mitochondrial signal, unstimulated MM1S myeloma – cell-based, JC-1 fluorescence, 24 h, 100 nL compound, profiling panel (AID 1170); details: MM1S mitochondrial potential, higher = more signal; also: test concentration not given here
[10] = resazurin metabolic signal in A549 cells – cell-based, resazurin fluorescence, 24 h, PK04 Diversity Set, profiling panel (AID 1171); details: A549 viability, higher = more signal, called active from +8 up or from −8 down; also: test concentration not given here
[11] = resazurin metabolic signal in HepG2 cells – cell-based, resazurin fluorescence, 24 h, PK04 Diversity Set, profiling panel (AID 1172); details: HepG2 viability, higher = more signal; also: test concentration not given here
[12] = budding yeast growth changes without added modifier – OD600, strain BY4716, 24 h, basal condition, primary screen (AID 1173); details: S. cerevisiae BY4716 growth, OD600, 24 h; higher = more signal, called active from +8 up or from −8 down
[13] = viability profiling in MM1S myeloma cells – cell-based, resazurin fluorescence, basal, 24 h, PK04 Diversity Set, profiling panel (AID 1174); details: higher = more signal, called active from +8 up or from −8 down; also: test concentration not given here
[14] = target: Dihydroorotate dehydrogenase (quinone), mitochondrial (Plasmodium falciparum (isolate 3D7)) (UniProt Q08210); assay: inhibition of P. falciparum DHODH – biochemical, C-terminal His tag, absorbance 600 nm, primary screen (AID 1175); details: PfDHODH enzyme, DCIP absorbance 600 nm; higher = more signal, called active from +8 up or from −8 down;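 also: recombinant parasite enzyme with a five histidine tag at its C terminus; test concentration not given here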
[15] = growth modulation of vineyard yeast isolate – strain RM11-1a, OD600, basal, 24 h, primary screen (AID 1177);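 also: cultures grown under basal conditions with no added stressor; test concentration not given here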; details: S. cerevisiae RM11-1a growth, OD600, 24 h; higher = more signal, called active from +8 up or from −8 down
[16] = growth of efflux-deficient E. coli DRC39 – strain DRC39, OD650, 24 h, E. coli filamentation inducers, primary screen (AID 1178);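 also: growth measured as culture turbidity by optical density at 650 nm; test concentration not given here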; details: E. coli DRC39 acrAB, higher = more signal, called active from +8 up or from −8 down
[17] = growth of efflux-deficient E. coli DRC39 – strain DRC39, OD650, 48 h, E. coli filamentation inducers, primary screen (AID 1179);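 also: screen aims at cell division blockers that make cells filament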; details: E. coli DRC39 delta-acrAB growth, higher = more signal, called active from +8 up or from −8 down
[18] = viability profiling in RPMI8226 myeloma cells – cell-based, resazurin fluorescence, basal, 24 h, PK04 Diversity Set, profiling panel (AID 1180); details: higher = more signal;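 also: RPMI8826 multiple myeloma cell line at 5000 cells per well; test concentration not given here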
[19] = target: E3 ubiquitin-protein ligase XIAP (Homo sapiens) (UniProt P98170); assay: small molecules binding XIAP protein – biophysical, small-molecule microarray, fluorescence 635 nm, primary screen (AID 1181); details: higher = more signal;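 also: score merges 667 nm emission and signal to noise over triplicate slides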
[20] = inhibition of PAO1 biofilm formation – strain PAO1, LB-PBS medium, absorbance 600 nm, primary screen (AID 1176); also: test concentration not given here; details: P. aeruginosa PAO1 growth/biofilm, A600, 12 h; higher = more signal

Sequence of Dihydroorotate dehydrogenase (quinone), mitochondrial (Plasmodium falciparum (isolate 3D7)) (Q08210 whole entry, looked up): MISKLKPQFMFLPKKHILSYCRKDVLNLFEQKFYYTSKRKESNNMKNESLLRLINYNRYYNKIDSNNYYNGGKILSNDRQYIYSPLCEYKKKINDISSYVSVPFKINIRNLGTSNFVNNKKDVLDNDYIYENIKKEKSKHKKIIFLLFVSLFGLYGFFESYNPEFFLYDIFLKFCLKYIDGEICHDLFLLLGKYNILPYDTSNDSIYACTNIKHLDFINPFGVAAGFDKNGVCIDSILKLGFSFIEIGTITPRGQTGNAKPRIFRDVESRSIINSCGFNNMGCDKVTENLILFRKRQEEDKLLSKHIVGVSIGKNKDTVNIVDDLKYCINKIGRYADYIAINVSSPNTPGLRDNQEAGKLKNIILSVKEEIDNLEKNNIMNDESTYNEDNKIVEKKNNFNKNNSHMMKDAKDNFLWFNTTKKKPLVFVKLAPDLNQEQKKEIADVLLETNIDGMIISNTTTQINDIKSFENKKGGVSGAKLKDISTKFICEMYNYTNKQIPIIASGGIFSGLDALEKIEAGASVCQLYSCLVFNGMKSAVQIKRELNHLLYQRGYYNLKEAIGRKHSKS
Sequence of E3 ubiquitin-protein ligase XIAP (Homo sapiens) (P98170 whole entry, looked up): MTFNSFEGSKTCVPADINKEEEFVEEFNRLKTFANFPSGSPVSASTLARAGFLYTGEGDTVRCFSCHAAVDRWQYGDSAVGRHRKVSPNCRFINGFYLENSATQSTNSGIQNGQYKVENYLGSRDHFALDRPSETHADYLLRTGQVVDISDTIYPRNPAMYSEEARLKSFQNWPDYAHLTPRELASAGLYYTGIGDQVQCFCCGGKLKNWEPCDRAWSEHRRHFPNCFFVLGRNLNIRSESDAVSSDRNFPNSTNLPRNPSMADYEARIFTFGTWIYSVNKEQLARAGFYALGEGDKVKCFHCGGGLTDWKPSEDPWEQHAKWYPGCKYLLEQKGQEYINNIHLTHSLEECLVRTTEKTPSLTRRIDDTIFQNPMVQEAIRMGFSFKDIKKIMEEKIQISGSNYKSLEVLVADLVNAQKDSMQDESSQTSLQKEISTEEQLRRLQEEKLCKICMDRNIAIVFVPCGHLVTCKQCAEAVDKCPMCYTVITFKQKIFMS

SMILES	z-score [1]	z-score [2]	z-score [3]	z-score [4]	z-score [5]	z-score [6]	z-score [7]	z-score [8]	z-score [9]	z-score [10]	z-score [11]	z-score [12]	z-score [13]	composite z-score [14]	z-score [15]	z-score [16]	z-score [17]	z-score [18]	composite z-score [19]	z-score [20]
CC(C)N1CC=CC23O[C@@H]4C=CCCOC(=O)C4[C@H]2C(=O)N(C(C)CO)[C@@H]3C1=O (some centres undefined)	-0.507 and 0.287	1.61 and 1.45	-0.658 and -0.153	1.24 and 0.914	0.264 and 0.678	0.534 and 0.979	1.21 (inactive) and 1.41 (inactive)	0.0803 and 0.664	1.69 and 1.02	0.0618 (inactive) and 0.502 (inactive)	-0.0777 and -1.21	-1.44 (inactive) and 0.111 (inactive)	0.963 (inactive) and 0.93 (inactive)	-0.0877 (inactive) and 1.49 (inactive)	-1.2 (inactive) and 0.934 (inactive)	1.2 (inactive) and 1.42 (inactive)	0.847 (inactive) and 1.13 (inactive)	1.32 and 0.67	-0.128 and -0.133	
Cc1ccc(S(=O)(=O)N[C@H]2COC(=O)[C@@H](Cc3ccccc3)NC(=O)[C@@H](C)COC(=O)CC=C[C@@H]2C)cc1	0.671 and -0.545	-0.433 and 1.08	0.364 and -1.68	-1.13 and 1.05	-0.372 and -0.784	0.0571 and -0.176	-0.517 (inactive) and -0.812 (inactive)	-0.259 and 0.107	0.242 and -1.28	0.0258 (inactive) and 0.392 (inactive)	0.328 and 0.224	-0.207 (inactive) and -0.631 (inactive)	0.0731 (inactive) and -0.209 (inactive)	-0.395 (inactive) and -0.412 (inactive)	0.0658 (inactive) and 0.0386 (inactive)	0.046 (inactive) and -0.0139 (inactive)	-0.479 (inactive) and 0.385 (inactive)	0.0023 and 0.238	-0.259 and -0.469	-0.814 (inactive) and -0.479 (inactive)
C[N+](C)(C)CCCCNC(=O)[C@H]1C[C@H]2C(=O)N[C@@H](CCCC[N+](C)(C)C)C(=O)N2[C@H]1c1ccc(O)cc1	-0.231 and -0.502	-1.46 and 0.308	-0.905 and -1.22	-0.088 and -0.298	-0.598 and -0.804	-0.982 and -1.85	-0.258 (inactive) and -0.841 (inactive)	0.629 and -0.808	-0.588 and -0.423	-0.471 (inactive) and -0.706 (inactive)	-0.168 and 0.0318	0.889 (inactive) and 0.811 (inactive)	-0.531 (inactive) and -0.416 (inactive)	-29.8 (active) and -29.4 (active)	0.659 (inactive) and 0.409 (inactive)	0.0769 (inactive) and -0.869 (inactive)	0.0835 (inactive) and -1.41 (inactive)	-0.891 and -1.06	0.104 and 0.0015	0.227 (inactive) and 2.5 (inactive)
C[N+](C)(C)CCCCNC(=O)[C@H]1C[C@H]2C(=O)N[C@@H](CCCC[N+](C)(C)C)C(=O)N2[C@H]1c1cccc(OCCO)c1	-0.663 and -0.261	-0.488 and -0.571	-1.13 and -0.231	-0.485 and -1.67	0.267 and 0.461	-1.2 and -0.91	-0.0125 (inactive) and 0.0612 (inactive)	-0.117 and 0.49	-0.199 and -0.118	-0.964 (inactive) and -0.711 (inactive)	-0.114 and -3.58	0.315 (inactive) and -0.201 (inactive)	-1.18 (inactive) and -1.75 (inactive)	-27.2 (active) and -30.4 (active)	0.152 (inactive) and -0.406 (inactive)	-0.93 (inactive) and -1 (inactive)	-1.32 (inactive) and -1.66 (inactive)	-1.16 and -0.819	0.0159 and 0.136	0.187 (inactive) and 0.23 (inactive)
C=C[C@H](OC)[C@@H](O)c1ccc(OCCO)cc1	-0.057 and 1.18	-0.367 and 0.0113	-0.485 and 0.98	-0.457 and 1.61	-0.179 and 0.542	-0.899 and 1.11	-0.433 (inactive) and -0.178 (inactive)	-0.0855 and -0.21	0.412 and 1.06	-0.555 (inactive) and -0.0644 (inactive)	-0.843 and 0.501	-0.43 (inactive) and -1.55 (inactive)	-0.887 (inactive) and 0.51 (inactive)	-0.0113 (inactive) and -0.134 (inactive)	0.952 (inactive) and -0.0987 (inactive)	-0.258 (inactive) and 1.78 (inactive)	-0.366 (inactive) and 1.8 (inactive)	-1.28 and 1.05	-0.206 and -0.352	0.0123 (inactive) and 1.37 (inactive)
CC(C)[Si]1(C(C)C)OCc2cc(CCCc3cc4c(c(CCc5ccccc5)n3)[Si](C(C)C)(C(C)C)OC4)nc(CCc3ccccc3)c21	0.148 and -0.222	0.673 and -0.626	-0.661 and -0.566	-1.66 and 0.326	-1.09 and -0.322	-0.508 and -1.19	1.72 (inactive) and -1 (inactive)	-0.152 and 1.02	-0.38 and -0.852	0.576 (inactive) and -0.19 (inactive)	0.926 and -0.531	-15.4 (active) and 0.852 (inactive)	-0.78 (inactive) and -0.186 (inactive)	-0.351 (inactive) and 0.681 (inactive)	-0.656 (inactive) and 0.13 (inactive)	1.87 (inactive) and -0.184 (inactive)	1.19 (inactive) and -0.0698 (inactive)	0.583 and -1.16	-0.0095 and -0.111	0.35 (inactive)
